This is part of a sample that, as a whole, favours compounds with a hit. Of some 79,000 tested, about 15% had one in any assay. Cut-off read from the data, not from the text of the source: active = growth inhibition above about 70%; inactive = the rest.
How the values were obtained:
[1] = NCI Yeast Anticancer Drug Screen. Data for the rad50 strain (AID 155);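 note: 0% = growth of vehicle-only cultures of the same strain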; settings: S. cerevisiae rad50 strain growth inhibition; at 50.0 µM; active compounds read high
Summary of the method: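 Genetically altered yeast (DNA repair pathway); compound treatment; growth inhibition vs vehicle ctrl.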

[2] = NCI Yeast Anticancer Drug Screen. Data for the mec2-1 strain (AID 157); settings: S. cerevisiae mec2-1 strain, at 50.0 µM, active compounds read high
Summary of the method: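 Mutant yeast (mec2-1) grown with compound; growth inhibition relative to vehicle control reported.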

[3] = NCI Yeast Anticancer Drug Screen. Data for the sgs1 mgt1 strain (AID 161);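 note: 0% = growth of cultures given vehicle only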; settings: S. cerevisiae sgs1 mgt1 strain, at 50.0 µM, active compounds read high
Summary of the method: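 This yeast growth screen uses a strain with defined DNA-repair lesions; compound-treated growth is compared with vehicle-treated growth.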

[4] = NCI Yeast Anticancer Drug Screen. Data for the cln2 rad14 strain (AID 165);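 note: 0% = growth equal to vehicle treated cultures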; settings: S. cerevisiae cln2 rad14 strain, at 50.0 µM, active compounds read high
Summary of the method: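 Readout is yeast growth inhibition versus vehicle-treated controls, using a strain with cln2 and rad14 alterations exposed to compound.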

[5] = NCI Yeast Anticancer Drug Screen. Data for the bub3 strain (AID 167); settings: S. cerevisiae bub3 mutant strain, at 50.0 µM, active compounds read high
Summary of the method: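 Yeast carrying a defined mutation is treated with each compound, and growth is compared with that of vehicle-exposed cells to give inhibition.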

[6] = NCI Yeast Anticancer Drug Screen. Data for the mlh1 rad18 strain (AID 175); settings: S. cerevisiae mlh1 rad18 strain growth inhibition; at 50.0 µM; active compounds read high
Summary of the method: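 Genetically defined yeast (DNA repair-deficient) exposed to compounds; growth inhibition determined relative to vehicle.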

Measured: growth inhibition

CC(C)(C)NC(NC(C)(C)C)=C(C(Cl)=C(Cl)Cl)[N+](=O)[O-]
inactive: [1] -2.1% | [2] -9.55% | [3] -6.15% | [4] 7.8% | [5] 12.7% | [6] -0.75%

CC(=O)/C=C/CCC(=O)/C=C/C(=O)OC(CCC(=O)/C=C/C(=O)O)CC(C)=O (stereo not given)
inactive: [1] -5.25% | [2] -30.4% | [3] -18.4% | [4] 19.1% | [5] -24.1% | [6] -5.95%

Cc1cc(=O)c2ccccc2n1CCCCCCCCCCn1c(C)cc(=O)c2ccccc21
inactive: [1] -12.1% | [2] -0.25% | [3] -17% | [4] -21.9% | [5] -26.6% | [6] 26.4%

Cc1ccc(SCCSc2ccc(C)cc2)cc1
inactive: [1] 17.7% | [2] 5.8% | [3] 3% | [4] -5.7% | [5] 29.5% | [6] 39.5%

N/C(=N/O)c1cn(C2OC(CO)C(O)C2O)c2ncnc(NO)c12 (stereo not given)
inactive: [1] 9.65% | [2] -20.6% | [3] -0.2% | [4] -1.15% | [5] -16.1% | [6] 4.1%

CN(C)CCCNc1ccc([N+](=O)[O-])c2nc3ccccc3c(N)c12
inactive: [1] -2.1% | [2] -64.7% | [3] 6.45% | [4] -0.5% | [5] -11.4% | [6] 65.6%

CSC1(C)C(=O)Nc2cccc([N+](=O)[O-])c21 (stereo not given)
inactive: [1] -9.85% | [2] -20.1% | [3] 1% | [4] -7.5% | [5] 11.8% | [6] 2.45%

O=C(Cc1nc2sc3c(c2c(=O)[nH]1)CCCC3)Nc1ccccc1
inactive: [1] -3.1% | [2] -12.3% | [3] 0.05% | [4] 5.9% | [5] -4% | [6] -17.6%

CCCCCCCCCCCCCCCCCC(=O)N/N=C/c1ccccc1
inactive: [1] 1% | [2] -2.8% | [3] 12% | [4] 2.95% | [5] -1.5% | [6] -5.55%

Cc1nc2ccccc2nc1N1CCCC1
inactive: [1] -6.2% | [2] -29.1% | [3] -26.9% | [4] -25.2% | [5] -47.8% | [6] 0.55%

Cc1cc(C)nc(N)n1
inactive: [1] 0.25% | [2] 0.35% | [3] -1.85% | [4] -42.9% | [5] -1.9% | [6] 10.1%

CC(C)CCCC(C)C1CCC2C3CC=C4CC(OC(=O)C(Cl)(Cl)Cl)CCC4(C)C3CCC12C (stereo not given)
inactive: [1] -7.65% | [2] -7.55% | [3] -0.7% | [4] -27.1% | [5] -28.1% | [6] -5.4%

O=C1c2ccccc2C(=O)N1N1C(=O)c2ccccc2C1=O
inactive: [1] 3.95% | [2] -16.8% | [3] -4.45% | [4] 14% | [5] -4.7% | [6] 17.4%

Cc1cc([N+](=O)[O-])ccc1NC(=O)c1c(Cl)c(Cl)c(C(=O)Nc2ccc([N+](=O)[O-])cc2C)c(Cl)c1Cl
inactive: [1] 38.5% | [2] 28.1% | [3] 34.9% | [4] -34% | [5] 7.9% | [6] 45.1%

CCCCNc1ccc(S(=O)(=O)c2ccc(NCCCC)c([N+](=O)[O-])c2)cc1[N+](=O)[O-]
inactive: [1] 19.6% | [2] 6.6% | [3] 15.2% | [4] -1.4% | [5] 2.35% | [6] -9.8%

Cc1cnc(N/N=C/c2c(CO)cnc(C)c2O)s1
inactive: [1] 20.6% | [2] 9.85% | [3] 7.25% | [4] 11.6% | [5] 2.75% | [6] 23.6%

COc1cccc(/C=C\C(=O)c2ccccc(=O)c2O)c1OC
inactive: [1] 34.5% | [2] 23.4% | [3] 36.8% | [4] -5.4% | [5] 40.5% | [6] 40.9%

O=C(O)C1Cc2nc[nH]c2CN1CO (stereo not given)
inactive: [1] 6.1% | [2] -8.8% | [3] -19.8% | [4] 3.95% | [5] 23.7% | [6] 8%

COc1cc(OC)c(C2CC(C)(O)Oc3cc4c(cc32)OCO4)c(OC)c1 (stereo not given)
inactive: [1] 17.4% | [2] 3.8% | [3] 26.9% | [4] 3.9% | [5] 22.1% | [6] 11.8%

O=[N+]([O-])c1cc(C(F)(F)F)ccc1F
inactive: [1] -16% | [2] -15.2% | [3] -2.3% | [4] -25.8% | [5] -12.4% | [6] -0.15%

O=C(O)CCC1CCc2cccc(O)c2C1=O (stereo not given)
inactive: [1] 8.4% | [2] 3.3% | [3] 2.25% | [4] 15.6% | [5] 6.5% | [6] -3.45%

CC(C)C(/C=C/c1ccc(Br)cc1)=N\NC(N)=O
inactive: [1] -14.1% | [2] -29.2% | [3] -40.8% | [4] -13.9% | [5] -18.1% | [6] -18.9%

CC(=O)N/C(=C\c1ccc(Cc2nc3c([nH]2)C(=O)c2ccccc2C3=O)cc1)c1nc2c([nH]1)C(=O)c1ccccc1C2=O
inactive: [1] -7.5% | [2] 12.4% | [3] 11.1% | [4] 23.7% | [5] 15.2% | [6] 33.1%

O=C(NCCCBr)Nc1cccc2c1CCCC2
inactive: [1] -7.45% | [2] 5.9% | [3] 2.5% | [4] -31.5% | [5] -20.9% | [6] -21.1%

OCCSCCCSCCO
inactive: [1] 17.9% | [2] -4.8% | [3] -23% | [4] 3.5% | [5] 1.1% | [6] -4.8%

O=C(O)C1(c2ccccc2)CC1
inactive: [1] 8.5% | [2] -7% | [3] 13.1% | [4] 2.45% | [5] 15.9% | [6] 7.85%

CC(=O)N=C1N(/C=C2\C(=O)Oc3ccccc3C2=O)C(=O)/C(=C/c2ccc(NC(C)=O)cc2)N1C
inactive: [1] -32.8% | [2] -26.3% | [3] 34.2% | [4] 7.7% | [5] -31.1% | [6] -12.3%

N#CCCN(CCC#N)c1ccc(/C=C2\N=C(c3cc([N+](=O)[O-])ccc3Cl)N(S(=O)(=O)c3ccccc3)C2=O)cc1
inactive: [1] 23.2% | [2] 16.3% | [3] 3.5% | [4] -47.4% | [5] -1.35% | [6] 28.1%

CC1=NN(C(=O)CC(=O)Nc2ccc(C(=O)O)cc2)C(=O)C1N=Nc1ccccc1C(=O)O (stereo not given)
inactive: [1] 18.1% | [2] 18% | [3] 6.25% | [4] -6.5% | [5] -1.9% | [6] 25.7%

CCOC(=O)c1ccc(N=Nc2c(N)nc(N)nc2N)cc1
inactive: [1] -10.4% | [2] 10.3% | [3] -1.7% | [4] -61.4% | [5] -0.15% | [6] -11%

CC(=O)Nc1ccc(S(=O)(=O)NC(=O)NC(C)C)cc1
inactive: [1] -4.2% | [2] -26.4% | [3] -2.4% | [4] 20% | [5] 3% | [6] 14.3%

COc1ccc(-c2cc(-c3cc(C)cc(Br)c3O)no2)cc1
inactive: [1] -6.55% | [2] -13.3% | [3] -10.8% | [4] -3.2% | [5] -4.4% | [6] 14.3%

CN1CC(O)CN(C)C1=S
inactive: [1] -9.05% | [2] -8.2% | [3] 1.6% | [4] -34.6% | [5] -7.9% | [6] -5%

O=C1CC2COc3ccccc3C2=NN1c1ccccc1 (stereo not given)
inactive: [1] 13.6% | [2] 4.3% | [3] 4.7% | [4] 1.35% | [5] -4.15% | [6] 10.2%

Cc1c(CN2CCOCC2)c(CN2CCOCC2)c(C)n1-c1ccc(Cl)cn1
inactive: [1] -31.1% | [2] 7.9% | [3] -23.1% | [4] -6.85% | [5] -15.7% | [6] 7.55%

NC(N)=N/N=C1/C(=O)N(C2CCCCCC2)C(=O)C1C(=O)NC1CCCCCC1 (stereo not given)
inactive: [1] 35.8% | [2] 5.3% | [3] 14.9% | [4] 23.9% | [5] 6.4% | [6] 28.1%

CC(=O)N(C(C)=O)c1ccc2c(c1)Cc1ccccc1-2
inactive: [1] 14.9% | [2] -12.9% | [3] 17.4% | [4] 3.85% | [5] 35.3% | [6] 15.1%

CN=C(NC)c1ccc(Cl)c(Cl)c1
inactive: [1] 8.1% | [2] -5.4% | [3] -0.9% | [4] -31.2% | [5] 10.9% | [6] 11.8%

CCCSc1ccc([N+](=O)[O-])cc1[N+](=O)[O-]
inactive: [1] 31.8% | [2] -5.6% | [3] 25.2% | [4] 1% | [5] -5.35% | [6] 32.8%

c1ccc(C2=C(c3ccccn3)N=c3ccccc3=c3ccccc3=N2)nc1
inactive: [1] 2.4% | [2] 14.2% | [3] -1.15% | [4] -48.6% | [5] 3.65% | [6] -8.9%

— PubChem BioAssay (NCI)
